In the supplement of paper PMC6555819:

Key:
Assay in all cases: PBM binding z-score (relative to random genomic background probes); higher = stronger binding; sequences stand for … in GC…GCGATTGACAGCGTAGAATGAAGG
[1] = test system: FXR:RXRa (NR concentration 270 nM, RXRa partner concentration 90 nM)
Method in brief: (§1)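 Regression normalization was applied to scanned fluorescence from custom Agilent 4×180K protein-binding microarrays. Before scanning, arrays were incubated 1 h with ligand-free nuclear receptor dimers, and binding was detected with antibodies against each partner (one per run). Binding z-scores use the random background probes as reference.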

[2] = test system: LXRa:RXRa (NR concentration 270 nM, RXRa partner concentration 90 nM)
Method in brief: as §1

[3] = test system: LXRa homodimer (NR concentration 270 nM)
Method in brief: as §1

[4] = test system: LXRb:RXRa (NR concentration 270 nM, RXRa partner concentration 90 nM)
Method in brief: as §1

[5] = test system: PPARa:RXRa (NR concentration 270 nM, RXRa partner concentration 90 nM)
Method in brief: as §1

[6] = test system: PPARg:RXRa (NR concentration 180 nM, RXRa partner concentration 90 nM)
Method in brief: as §1

[7] = test system: PPARg:RXRa 270nM:90nM, anti-RXR (NR concentration 270 nM, RXRa partner concentration 90 nM)
Method in brief: as §1

[8] = test system: PPARg:RXRa 30nM:10nM, anti-RXR (NR concentration 30 nM, RXRa partner concentration 10 nM)
Method in brief: as §1

[9] = test system: PPARg:RXRa 90nM:30nM, anti-RXR (NR concentration 90 nM, RXRa partner concentration 30 nM)
Method in brief: as §1

Row | Sequence | PBM binding z-score [1] | PBM binding z-score [2] | PBM binding z-score [3] | PBM binding z-score [4] | PBM binding z-score [5] | PBM binding z-score [6] | PBM binding z-score [7] | PBM binding z-score [8] | PBM binding z-score [9]
1 | CTCTGTAGGTTAAGGGGGTCATTCAGTTTGAAAG | 5.36 | 5.1 | 3.51 | 6.33 | 5.68 | 6.59 | 6.91 | 4.4 | 6.57
2 | TCGAGTAGGTTACGGGGGCATTCGGGGATGAAGA | 3.14 | 3.56 | 0.662 | 5.09 | 4.28 | 6.03 | 5.81 | 3.14 | 4.8
3 | TCGAGTAGGTTACGGGTGCATTCAGGGATGAAGA | 0.435 | 0.756 | -0.274 | 0.94 | 2.22 | 2.3 | 2.7 | 2.01 | 2.23
4 | CCGAGTAGGTTACGAGGGGACATTCAGTGCGAAT | 1.08 | 5.68 | 0.00926 | 3.05 | 1.68 | 2.07 | 2.15 | 0.304 | 1.13
5 | CTATGTAGGTTAAGGGGGTCATTCGGTTTGAAAG | 5.21 | 4.84 | 2.94 | 6.16 | 6.15 | 8.47 | 7.83 | 6.21 | 7.86
6 | CTATGTAGGTTAAGGGGGTCATCCAGTTTGAAAG | 4.86 | 4.86 | 2.5 | 6.27 | 6.19 | 8.53 | 7.67 | 6.02 | 7.82
7 | CTATGTAGGTTAAGGGGTTCATTCAGTTTGAAAG | 2.03 | 3.21 | 2.34 | 3.8 | 4.75 | 7.11 | 6.53 | 4.01 | 6.09
8 | CCGAGTAGGTTAAGAGGGGGCATTCAGTGCGAAT | 3.24 | 6.72 | 1.5 | 5.79 | 3.21 | 1.93 | 3.19 | 0.978 | 2.43
9 | CTATGTAGGTTAAGGGGGTCATTCCGTTTGAAAG | 4.77 | 5.26 | 3.1 | 6.22 | 6.1 | 8.1 | 7.77 | 5.98 | 7.6
10 | CCGAGTAGGTTACGAGGGAGCATTCAGTGCGAAT | -0.0908 | 3.55 | -0.145 | 1.05 | 1.52 | 1.15 | 1.55 | 0.0513 | 0.563
11 | CTATGTAGGTTAATGGGGTCATTCAGTTTGAAAG | 5.79 | 5.31 | 3.46 | 5.41 | 6.23 | 7.9 | 7.12 | 4.64 | 6.55
12 | CTATGTAGGTTAAGGGGGTCCTTCAGTTTGAAAG | 1.09 | 1.76 | 0.414 | 3.75 | 4.29 | 6.59 | 6.57 | 4.47 | 6.41
13 | CCGAGTATGTTACGAGGGGGCATTCAGTGCGAAT | 1.03 | 4.44 | 0.955 | 3.9 | 2.28 | 0.244 | 1.45 | 0.332 | 1.29
14 | CCGAGTAGGTTACGAGGGGGCATTGAGTGCGAAT | 2.26 | 7.11 | 1.25 | 6.12 | 3.55 | 2.61 | 3.24 | 1.03 | 2.58
15 | CCGAGTAGGTTACGAGGGGGCATTCAGTGCGAAT | 2.35 | 6.98 | 1.84 | 6.35 | 3.42 | 2.22 | 3.3 | 1.24 | 2.55
16 | CCGAGTAGGTTACGAGGGGCCATTCAGTGCGAAT | 1.12 | 5.25 | -0.218 | 3.07 | 1.76 | 1.4 | 1.54 | 0.0553 | 0.829
17 | TCGAGTAGGTTTCGGGGGCATTCAGGGATGAAGA | 2.38 | 2.27 | 0.973 | 4.48 | 2.96 | 1.4 | 2.99 | 2.29 | 2.8
18 | CCGAGTAGGTTACCAGGGGGCATTCAGTGCGAAT | 2.76 | 7.81 | 3.59 | 6.85 | 3.43 | 2.1 | 3.31 | 0.696 | 2.27
19 | TCGAGTAGGTTACGGGGGCACTCAGGGATGAAGA | 2.26 | 2.67 | 0.365 | 4.7 | 4.43 | 6.44 | 6.05 | 3.54 | 5.14
20 | CCGAGTAGGTTACGAGGAGGCATTCAGTGCGAAT | -0.167 | 4.4 | -0.319 | 0.864 | 1.26 | 0.943 | 1.25 | -0.283 | 0.832
21 | CCGAGTAGGTCACGAGGGGGCATTCAGTGCGAAT | 6.09 | 6.71 | 1.59 | 6.56 | 5.66 | 7.8 | 7.12 | 4.32 | 6.72
22 | CTATGTAGGTTAAGGGGGTGATTCAGTTTGAAAG | 1.52 | 1.98 | 0.79 | 3.83 | 4.69 | 7.43 | 6.74 | 4.44 | 6.29
23 | CTATGTACGTTAAGGGGGTCATTCAGTTTGAAAG | 4.34 | 4.93 | 2.68 | 6.5 | 5.53 | 3.31 | 5.19 | 3.25 | 4.57
24 | TCGAGTAGGTTACTGGGGCATTCAGGGATGAAGA | 0.441 | 0.372 | -0.186 | 0.462 | 3.51 | 4.99 | 4.53 | 2.29 | 3.46
25 | CCGAGTAGGTTACGAGGGGGCATTCATTGCGAAT | 2 | 6.78 | 1.16 | 6.12 | 3.42 | 2.64 | 3.26 | 1.35 | 2.85
26 | CTATGTAGGCTAAGGGGGTCATTCAGTTTGAAAG | 3.71 | 3.81 | 0.999 | 5.74 | 5.31 | 5.77 | 6.41 | 3.65 | 6.14

Row | Sequence | PBM binding z-score [1] | PBM binding z-score [2] | PBM binding z-score [3] | PBM binding z-score [4] | PBM binding z-score [5] | PBM binding z-score [6] | PBM binding z-score [7] | PBM binding z-score [8] | PBM binding z-score [9]
27 | TCGAGTAGGTTACGGGGGTATTCAGGGATGAAGA | 1.78 | 2.4 | 0.457 | 4.07 | 3.45 | 4.49 | 4.53 | 2.64 | 3.61
28 | CTATGTAGGTTAAGAGGGTCATTCAGTTTGAAAG | 2.95 | 3.05 | 1.07 | 2.93 | 4.89 | 5.88 | 5.47 | 2.95 | 4.99
29 | TCGCGTAGGTTACGGGGGCATTCAGGGATGAAGA | 2.62 | 3.1 | 0.819 | 5.1 | 4.31 | 4.62 | 4.92 | 3.28 | 3.93
30 | CCGAGTAGGGTACGAGGGGGCATTCAGTGCGAAT | 1.83 | 4.84 | 0.674 | 4.44 | 2.53 | 0.709 | 1.58 | 0.0374 | 1.17
31 | CTATGTAGGTTAAGGGGGTTATTCAGTTTGAAAG | 2.37 | 2.74 | 1.14 | 5.09 | 5.34 | 7.83 | 7.16 | 5.05 | 7.12
32 | CCGAGTAGGTTACGAGGGGGGATTCAGTGCGAAT | 2.34 | 3.82 | 0.79 | 5.43 | 2.99 | 2.52 | 3.71 | 1.57 | 3.4
33 | CCGAGTAGGTTACGAGAGGGCATTCAGTGCGAAT | 1.04 | 7.41 | 2.68 | 5.96 | 2.19 | 1.48 | 1.64 | -0.24 | 0.958
34 | TCGAGTAGTTTACGGGGGCATTCAGGGATGAAGA | 1.17 | 2.22 | 0.776 | 4.38 | 2.69 | 1.11 | 2.83 | 2.71 | 2.91
35 | CTATGTAGGTTAAGGGGGACATTCAGTTTGAAAG | 1.22 | 1.63 | 0.816 | 3.58 | 5.12 | 8.82 | 8.59 | 7.64 | 9.61
36 | CCGAGTAGGTTACGAGGGGGCATTCGGTGCGAAT | 1.7 | 7.08 | 1.42 | 6.21 | 3.53 | 2.41 | 3.16 | 0.729 | 2.56
37 | CTATGTAGGTTAAGGAGGTCATTCAGTTTGAAAG | 3.87 | 4.84 | 4.54 | 3.92 | 5.23 | 6.14 | 5.71 | 3.14 | 5.11
38 | CTATGTAGGTTAAGGGGCTCATTCAGTTTGAAAG | 0.164 | 0.226 | -0.199 | 1.35 | 4.02 | 6.99 | 6.59 | 4.66 | 6.73
39 | TCGAGTAGGTTACGGGGGCATTCATGGATGAAGA | 2.37 | 2.82 | 0.637 | 4.75 | 4.29 | 6.11 | 5.78 | 3.34 | 4.94
40 | CTATGTAGGTTAAGGGGGTAATTCAGTTTGAAAG | 1.45 | 2.81 | 0.813 | 4.23 | 4.84 | 7.58 | 6.9 | 5.33 | 6.78
41 | TCGAGTAGGTGACGGGGGCATTCAGGGATGAAGA | 2.66 | 2.37 | 0.394 | 4.6 | 3.82 | 5.16 | 5.26 | 3.32 | 4.67
42 | CTATGTAGGTTAAGGGGATCATTCAGTTTGAAAG | 0.585 | 0.973 | 0.126 | 2 | 3.77 | 5.97 | 5.5 | 3.3 | 4.86
43 | CCGAGTAGGTTACGAGGGGGAATTCAGTGCGAAT | 0.932 | 1.98 | 0.178 | 3.04 | 2.28 | 1.76 | 2.55 | 0.623 | 1.37
44 | TCGAGTAGGTTACGGGGGCATTCTGGGATGAAGA | 2.21 | 2.51 | 0.493 | 5.03 | 4.23 | 6.17 | 5.55 | 3.42 | 4.95
45 | TCAAGTAGGTTACGGGGGCATTCAGGGATGAAGA | 3.28 | 3.4 | 1.53 | 5.4 | 4.49 | 7.97 | 7.05 | 6.15 | 6.95
46 | CCGAGTAGGTTACGAGGGGGCAATCAGTGCGAAT | 2.55 | 6.66 | 0.917 | 6.01 | 3.34 | 2.49 | 3.24 | 0.613 | 2.21
47 | TCGAGTAGGTTACGGGGGCATTTAGGGATGAAGA | 3.13 | 3 | 0.674 | 5.04 | 4.52 | 6.04 | 5.65 | 2.96 | 4.66
48 | CCGAGTAGCTTACGAGGGGGCATTCAGTGCGAAT | 0.729 | 1.73 | 0.701 | 3.62 | 1.77 | -0.443 | 0.5 | -0.877 | -0.359
49 | CTATGTAGGTTAACGGGGTCATTCAGTTTGAAAG | 5.18 | 5.6 | 2.97 | 5.87 | 6.19 | 7.77 | 6.92 | 4.45 | 6.47
50 | TCGAGTAGGTTACGGGGGCATCCAGGGATGAAGA | 2.12 | 2.55 | 0.293 | 4.73 | 4.35 | 6.04 | 6.05 | 3.04 | 5.24
51 | CTATGTAGGTTAAGGGGGTCATTCACTTTGAAAG | 5.19 | 5.06 | 2.92 | 6.16 | 5.91 | 8.46 | 8.03 | 5.89 | 8.28
52 | CCGAGTAGGTGACGAGGGGGCATTCAGTGCGAAT | 1.24 | 3.03 | 0.595 | 4.26 | 3.3 | 2.94 | 3.3 | 0.701 | 2.23
